Laboratory results reported in the supplement of paper PMC10646978.
± gives the standard deviation.

Key:
Details in all cases: modulator concentration 10 µM
[1] = tested on: RAW-Dual (murine macrophage reporter line); test: NF-kB reporter (SEAP) activity fold change vs agonist alone; higher = enhanced NF-kB activity
Method in brief: (§1)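 RAW-Dual murine macrophage reporter cells were plated at 50 000 per well in 384-well plates, pin-transferred compound to 10 μM final, and pre-incubated for 1 hour at 37 °C before a PRR agonist was added and the cells incubated overnight. NF-κB activity was read from supernatant SEAP with QUANTI-Blue at 620 nm absorbance, and IRF activity from Lucia luciferase with QUANTI-Luc by luminescence. Each signal was expressed as fold change by dividing by the mean agonist-only control on the same plate. Two replicate plates were averaged, with errors obtained by propagation.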

[2] = tested on: RAW-Dual (murine macrophage reporter line); test: IRF reporter (Lucia luciferase) activity fold change vs agonist alone; higher = enhanced IRF activity
Method in brief: as §1

[3] = tested on: RAW-Dual (murine macrophage reporter line); test: viability score (confluency relative to resting cells, overnight) (fraction); higher = more viable, active = viable (0.7 or more)
Method in brief: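 Compound was added at a final 10 μM to RAW-Dual macrophages in 384-well plates and left overnight. Confluency was imaged with IncuCyte, and two masks were generated in IncuCyte software over all imaged wells. Each viability score is confluency relative to resting cells, and a compound met the cutoff only when both masks were above 70% of resting cells.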

[4] = agonist: CpG ODN 1826 0.5 ug/mL

Row | SMILES | NF-kB reporter [1, 4] | NF-kB reporter ([1]; agonist: LPS 0.1 ug/mL) | NF-kB reporter ([1]; agonist: MPLA […]) | IRF reporter ([2]; agonist: 3'3'-cGAMP 10 ug/mL) | IRF reporter ([2]; agonist: LPS 0.1 ug/mL) | IRF reporter ([2]; agonist: MPLA […]) | viability score [3]
1 | CC1(C)Cc2ccccc2C(=C(C#N)C#N)N1 | 1.01 ± 0.08 | 0.912 ± 0.068 | 1.06 ± 0.1 | 1.03 ± 0.041 | 1.33 ± 0.2 | 1.5 ± 0.34 | 1.01 (active)
2 | O=C(Nc1ccc(Br)cc1)c1cccc(S(=O)(=O)NC2CCCCC2)c1 | 0.746 ± 0.057 | 0.846 ± 0.076 | 1.24 ± 0.035 | 0.527 ± 0.019 | 1.04 ± 0.14 | 1 ± 0.17 | 0.983 (active)
3 | Cc1ccccc1-c1noc(-c2cc3ccccc3oc2=O)n1 | 0.911 ± 0.25 | 0.936 ± 0.077 | 0.917 ± 0.07 | 1 ± 0.027 | 1.08 ± 0.11 | 1.21 ± 0.12 | 0.996 (active)
4 | CCC(=O)N1c2ccccc2NC2=C(C(=O)CC(c3ccccc3F)C2)C1c1ccc(C)cc1 (configuration not stated) | 1.02 ± 0.12 | 1.07 ± 0.079 | 1 ± 0.064 | 0.985 ± 0.043 | 1.35 ± 0.3 | 1.07 ± 0.072 | 1.01 (active)
5 | O=C(O)CCC(=O)O.O=C(O[C@H]1CN2CCC1CC2)N1CCc2ccccc2[C@@H]1c1ccccc1 | 0.544 ± 0.087 | 0.886 ± 0.046 | 1.07 ± 0.029 | 0.921 ± 0.1 | 1.05 ± 0.097 | 0.977 ± 0.11 | 0.992 (active)
6 | COc1ccc(-c2nc(CNC(=O)C3CCN(c4cc(C5CC5)ncn4)CC3)cs2)cc1 | 0.957 ± 0.066 | 1.4 ± 0.11 | 1.16 ± 0.05 | 1.05 ± 0.062 | 1.24 ± 0.14 | 1.29 ± 0.25 | 1 (active)
7 | Cc1ccc(OCC(=O)N2CCN(c3ccc(-n4cncn4)nn3)CC2)c(C(C)(C)C)c1 | 1.11 ± 0.13 | 0.971 ± 0.085 | 1.27 ± 0.037 | 0.964 ± 0.07 | 0.948 ± 0.099 | 0.87 ± 0.15 | 0.999 (active)
8 | COc1ccccc1C(=O)Nc1ccc(Nc2ccc(-n3cccn3)nn2)cc1 | 2.27 ± 0.12 | 1.36 ± 0.12 | 1.91 ± 0.092 | 0.334 ± 0.017 | 1.45 ± 0.094 | 1.11 ± 0.1 | 0.721 (active)
9 | O=C1c2ccccc2C(=O)C1c1ccccc1 | 1.36 ± 0.21 | 1.01 ± 0.085 | 1.32 ± 0.15 | 0.856 ± 0.03 | 1.18 ± 0.1 | 0.968 ± 0.14 | 0.996 (active)
10 | Cc1ccc(Sc2c(C)nn(-c3ccccc3)c2OC(=O)C(C)(C)C)cc1 | 0.74 ± 0.07 | 0.87 ± 0.075 | 0.928 ± 0.12 | 0.557 ± 0.031 | 1.08 ± 0.1 | 1.03 ± 0.19 | 0.963 (active)
11 | O=C(O)CCc1nc(-c2ccccc2)c(-c2ccccc2)o1 | 1.05 ± 0.079 | 0.998 ± 0.066 | 1.03 ± 0.023 | 0.931 ± 0.055 | 0.976 ± 0.12 | 1.03 ± 0.15 | 0.991 (active)
12 | N=C(N)Nc1nc(CSCCC(=N)NS(N)(=O)=O)cs1 | 1.09 ± 0.1 | 0.992 ± 0.059 | 1.06 ± 0.039 | 0.967 ± 0.064 | 0.898 ± 0.036 | 1.02 ± 0.088 | 0.995 (active)
13 | c1ccc(-n2nnnc2Sc2ncnc3sc4c(c23)CCCC4)cc1 | 0.74 ± 0.043 | 0.481 ± 0.088 | 0.442 ± 0.027 | 0.0638 ± 0.0026 | 0.349 ± 0.095 | 0.835 ± 0.14 | 0.994 (active)
14 | O=c1cc2c(nn1CC1CCN(CC3(O)CCOCC3)CC1)CCCC2 | 1.08 ± 0.1 | 0.988 ± 0.099 | 0.918 ± 0.066 | 1.08 ± 0.063 | 1.21 ± 0.075 | 1.04 ± 0.17 | 1.01 (active)
15 | Cc1ccc(NC(Nc2ccc(C)cc2)=C(C(Cl)=C(Cl)Cl)[N+](=O)[O-])cc1 | 1.01 ± 0.17 | 0.881 ± 0.07 | 1.18 ± 0.36 | 0.264 ± 0.01 | 1.29 ± 0.14 | 1.33 ± 0.16 | 0.998 (active)
16 | Cc1cc(C)c(NC(=O)COc2ccc(C)cc2C(C)(C)C)c(C)c1 | 0.975 ± 0.13 | 0.975 ± 0.06 | 0.962 ± 0.11 | 0.953 ± 0.029 | 1.14 ± 0.19 | 1.01 ± 0.23 | 1.01 (active)
17 | CC1(C)CC(=O)C2=C(C1)OC(N)=C(C#N)C21CCCC1 | 1.04 ± 0.18 | 0.94 ± 0.08 | 0.933 ± 0.072 | 0.91 ± 0.025 | 1.13 ± 0.15 | 1.3 ± 0.13 | 1 (active)
18 | COc1ccc(-n2c(C)c([N+](=O)[O-])c3ccc(O)cc32)cc1 | 0.835 ± 0.15 | 1.26 ± 0.1 | 1.34 ± 0.17 | 0.393 ± 0.021 | 0.594 ± 0.089 | 0.601 ± 0.063 | 0.999 (active)
19 | OCCN(CCO)c1nc(N2CCCCC2)c2nc(N(CCO)CCO)nc(N3CCCCC3)c2n1 | 1.58 ± 0.22 | 1.39 ± 0.35 | 1.06 ± 0.07 | 0.502 ± 0.022 | 1.18 ± 0.18 | 1.28 ± 0.17 | 0.984 (active)
20 | N#Cc1nc(-c2ccc(COc3ccccc3)o2)oc1N1CCCCC1 | 1.07 ± 0.06 | 1.24 ± 0.077 | 1.12 ± 0.069 | 1.27 ± 0.071 | 1.53 ± 0.1 | 1.3 ± 0.14 | 0.981 (active)
21 | Brc1ccc(-c2cc(-c3ccccc3)nc(N3CCCCC3)n2)cc1 | 0.951 ± 0.2 | 1.1 ± 0.092 | 1 ± 0.079 | 0.859 ± 0.03 | 1.17 ± 0.11 | 1.33 ± 0.15 | 1 (active)
22 | O=C(O)c1coc(CNC(=O)c2cocc2C(=O)O)c1 | 1.04 ± 0.1 | 1.08 ± 0.08 | 0.902 ± 0.054 | 0.996 ± 0.027 | 1.51 ± 0.21 | 1.14 ± 0.072 | 1.01 (active)
23 | CN(Cc1cnc2nc(N)nc(N)c2n1)c1ccc(C(=O)NC(CCC(=O)O)C(=O)O)cc1 (configuration not stated) [Prestw-373] | 0.987 ± 0.24 | 0.701 ± 0.04 | 0.87 ± 0.072 | 0.614 ± 0.037 | 1.16 ± 0.19 | 1.01 ± 0.13 | 0.791 (active)
24 | CCN(CC)c1ccc(C=NNC(=O)c2ccccc2)c(O)c1 | 2.34 ± 0.38 | 2.11 ± 0.16 | 4.3 ± 0.34 | 0.0729 ± 0.013 | 2.18 ± 0.29 | 2.36 ± 0.42 | 0.814 (active)
25 | C#CCN[C@@H]1CCc2ccccc21 [Prestw-1734] | 1.05 ± 0.06 | 0.933 ± 0.11 | 0.978 ± 0.026 | 0.977 ± 0.037 | 0.957 ± 0.054 | 0.973 ± 0.1 | 0.996 (active)
26 | CCCCC1=NC2(CCCC2)C(=O)N1Cc1ccc(-c2ccccc2-c2nnn[nH]2)cc1 [Prestw-1736] | 1.21 ± 0.29 | 0.96 ± 0.057 | 0.952 ± 0.087 | 0.943 ± 0.034 | 1.22 ± 0.19 | 1.06 ± 0.18 | 1 (active)
